From PubChem BioAssay
This is a sample that favours compounds with a hit; in the whole collection about 21% have one here.
SARS PLP yeast – SARS-CoV PLP inhibition in yeast; S. cerevisiae expressing SARS-CoV PLpro, growth rescue; Potency, µM (doses to about 32.9 µM), without a hit: at the highest dose activity, positive = growth rescue, usual class: activators; 0.19% of 330,000 active; also: potency is read from the fitted curve at half-maximal effect; 0% is about no effect; nearly all actives have a fitted effect of over 55% in size
Shiga inhibitor – inhibitors of Shiga toxin in Vero cells. 9.2% of 290,000 active. inhibition, % at 38.7 µM. Vero cells, Shiga toxin protein synthesis inhibition reporter. AID 2315; in the data active = inhibition mostly above about 28%, no sharp cut-off; inactive = mostly below about 43%; also: 0% is about no effect
Pf growth 96h – P. falciparum growth inhibition at 96 hours. P. falciparum luciferase reporter growth, 96 h. Potency, µM (doses to about 28.7 µM), for the others: top-dose activity change, negative = inhibition, actives largely listed as inhibitors. 6.9% of 320,000 active; active = well fitted inhibition curve with a large enough effect; inconclusive = small, poorly fitted or top-dose-only effect, or another doubt; inactive = no such curve, though single readings can be large or run the other way; also: potency is read from the fitted curve at half-maximal effect; % is scaled to controls: 0 for no effect and ±100 for the full control effect
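P. falciparum expressing integrated firefly luciferase grown in erythrocytes (2% hematocrit, 0.05% parasitemia final) with compounds for 96 hours at 37 C, 5% CO2. Growth inhibition read as loss of luminescence after adding luciferase detection reagent.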
Cycloheximide cs – counter-screen for Shiga toxin inhibitors: cycloheximide protein synthesis inhibition; cell reporter, cycloheximide protein synthesis inhibition counterscreen; max response, %; 12% of 300,000 active; AID 2314; in the data active = max response mostly above about 13%, no sharp cut-off; inactive = mostly below about 14%; also: read at 38.3 µM for the half of the compounds with a filed dose; 0% is about no effect
NS1 function inh – inhibitors of influenza NS1 protein function. 0.4% of 270,000 active. Potency, µM (top dose mostly 46.1 µM), for inactives: at the top dose activity, positive = more growth. AID 2326; also: potency is read from the fitted curve at half-maximal effect; actives are rising curves; nearly all actives have a fitted effect of over 50% in size
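Read-out: OD600 growth recovery of NS1-expressing budding yeast. Cells grown overnight at 30C in -URA glucose medium, washed, resuspended and diluted 1:100 in 2% galactose assay medium, pH 6.0. Same strain lacking NS1 served as positive control.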
Pf growth 48h – inhibits P. falciparum growth in the first generation, 48 h; P. falciparum luciferase growth in erythrocytes, 48 h; Potency, µM (top dose mostly 28.7 µM), for inactives: at the highest dose activity change, negative = inhibition, actives largely listed as inhibitors; 5.9% of 310,000 active; AID 504832; active = well fitted inhibition curve with a large enough effect; inconclusive = small, poorly fitted or top-dose-only effect, or another doubt; inactive = no such curve, though single readings can be large or run the other way; also: potency is read from the fitted curve at half-maximal effect; % is scaled to controls: 0 for no effect and ±100 for the full control effect
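Parasite viability was followed by luminescence of a genomically integrated firefly luciferase. Cultures held 0.1% parasitemia at 2% hematocrit (final), incubated under 5% CO2 at 37 C.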
Active calls of the source: *; ? = inconclusive; nt = no result given; [ ] = remark or other dose. Unless noted, calls follow the shape of the full dose curve.

SMILES | SARS PLP yeast | Shiga inhibitor | Pf growth 96h | Cycloheximide cs | NS1 function inh | Pf growth 48h
Cc1cccc(N2CCN(C(=O)c3ccccc3SCC(=O)N3CCCC3)CC2)c1C | -7% | nt | ? | nt | nt | ?
CC(=O)N[C@@H](Cc1ccc(O)cc1)C(=O)N[C@H](C(=O)N[C@@H](C)C(=O)N[C@H](C#N)CC(=O)O)C(C)C | 3% | nt | 9% | nt | nt | 1%
COC(=O)c1ccc(/C=C/c2c(-c3ccsc3)oc3ccc(N4CCOCC4)cc23)cc1 | 4% | 15 | 13µM* | 6 | 22% | ?
COc1ccc(CN(C)C(=O)c2ccc3c(=O)n4c(nc3c2)CCC4)cc1 | -4% | 110* | ? | 44* | -13% | -2%
C[n+]1cc[nH]c1SCC(=O)c1ccccc1 | 6% | 58 | 9% | 37* | -4% | nt
CCOC(=O)N1CCN(S(=O)(=O)N2CCCC(C(=O)NCCc3ccc(C)cc3)C2)CC1 (stereo not given) | 11% | -8 | ? | -2 | -2% | -17%
Cc1ccc(N(CC(=O)Nc2cc(Cl)ccc2Oc2ccccc2)S(C)(=O)=O)c(C)c1 | 1% | 3 | 12µM* | 15 | 7% | nt
CC1C/C(=C/c2ccco2)C(=O)/C(=C/c2ccco2)C1 (stereo not given) | -43% | -2 | 8.3µM* | -1 | -10% | 50%
O=C(N/N=C/c1cccnc1)C1CCCCC1 | 7% | -3 | 19% | 23 | nt | 6%
Cc1cccc(C)c1NC(=O)C1(N2CCN(C(=O)c3ccco3)CC2)CCCCC1 | 1% | 17 | 7% | -2 | -10% | -29%
CC(C)N(C(=O)C(=O)c1cccn1-c1ccccc1C#N)C(C)C | -4% | -4 | 10% | -3 | -104% | nt
Nc1ccc(Nc2nc3ccccc3[nH]2)cc1 | 6% | -6 | 0% | 6 | 12% | ?
CCO[C@H]1OC(C(=O)NCc2nc3ccccc3[nH]2)=C[C@@H](C)[C@@H]1CCCO | 2% | -10 | 47% | -1 | -2% | 49%
O=C(CCCCCN1C(=O)CCC1=O)Nc1ccc(Br)cc1F | -3% | 18 | 1µM* | -2 | -1% | 19%
O=C/C(=C\Nc1ccc(Br)cc1)c1nc2ccccc2o1 | 1% | 4 | ? | -4 | 1% | 20%
COCCn1nnnc1C(c1cc2c(C)cc(C)cc2[nH]c1=O)N1CCCCCC1 (stereo not given) | -4% | 3 | 7% | 5 | 6% | 12µM*
C/C(CCc1ccccc1)=N\NC(=O)CCc1ccccc1 | -3% | -6 | 38% | 0 | 9% | 26%
CN(C)C(=O)CCCc1nc(-c2ccc(Cl)cc2)no1 | 2% | 156* | nt | 38* | -6% | 151%
Cc1cccc(C(=O)Nc2cccc(NC(=O)c3ccccc3)c2)c1 | 4% | 12 | ? | 9 | 5% | 51%
CC(C)OC(=O)c1cccc(NC(=O)c2ccccc2)c1 | -25% | 69* | 145% | 26* | -12% | 211%
O=C(Cn1cnc2ccccc2c1=O)N/N=C/c1ccc(Br)cc1 | 2% | 21 | 64% | 1 | 2% | 9%
CC1CN(CCCCN2C(=O)c3ccccc3C2=O)CC(C)O1 (stereo not given) | 1% | -3 | 17% | -2 | nt | 2%
NS(=O)(=O)c1ccc(NCc2nc3ccccc3[nH]2)cc1 | nt | nt | nt | nt | -3% | nt
COc1ccc(C(=O)NCc2nnc(SCC(=O)N3CCc4ccccc43)n2CCc2ccccc2)cc1 | 29% | -3 | ? | -6 | 2% | ?
Cc1ccc(NC(=O)c2cc(=O)c3ccccc3o2)cc1 | 3% | 125 | -18% | 29* | -2% | 94%
SMILES | SARS PLP yeast | Shiga inhibitor | Pf growth 96h | Cycloheximide cs | NS1 function inh | Pf growth 48h
Cc1ccc(NS(=O)(=O)c2cc(-c3cc(C)no3)ccc2C(C)C)nc1 | 4% | -1 | -29% | 11 | -5% | -7%
COc1cccc2cc(NC(=O)C3CCCCC3)c(=O)oc12 | -1% | 41 | 16% | 16* | -1% | 259%
O=C(O)c1cccc(-c2ccc(/C=N/Nc3ccc([N+](=O)[O-])cc3)o2)c1 | 0% | 54 | 4% | 17* | 2% | -18%
CCOC(=O)Nc1ccc2c(C)cc(=O)oc2c1 | ? | 60* | ? | 30* | ? | 160%
CCCCNc1c2c(nc3c(-c4ccccc4)c(C)nn13)CCC2 | 12% | 9 | 9.3µM* | 6 | -8% | nt
CC1(C)CC(NC(=O)c2ccc3c(c2)OCO3)CC(C)(C)N1 | 2% | -6 | 34% | -2 | -3% | 6%
C=CCN(Cc1cccs1)C(=O)CN1CCN(S(=O)(=O)c2ccc3c(c2)OCCCO3)CC1 | -5% | nt | ? | nt | nt | ?
COCCn1c(SCC(=O)N(C)c2ccccc2)nc2c([nH]c3ccccc32)c1=O | 1% | -2 | ? | 4 | 4% | ?
Cc1nc2cc(NC(=O)COc3ccc(C#N)cc3)ccc2n1-c1ccccc1 | ? | -7 | ? | 8 | -17% | -9%
COc1ccc(-c2cn(CCO)c(CCN)n2)cc1 | 2% | nt | 74% | nt | nt | 12%
CCN1CCN(c2ccc(NC(=O)c3ccc4c(c3)OCO4)cc2)CC1 | 8% | 56* | nt | 29* | -6% | 68%
COc1cccc(N(C(=O)CNC(=O)c2ccco2)C(C(=O)NC2CCCCC2)c2ccncc2)c1 (stereo not given) | -13% | -2 | 9.3µM* | 0 | -8% | -5%
Cc1csc(SCC(=O)Nc2nc3ccccc3s2)n1 | -7% | 65* | nt | 32* | -95% | 69%
CN(C)CCCNC(CC(=O)Nc1cccc([N+](=O)[O-])c1)C(=O)O (stereo not given) | 5% | -10 | 12% | -5 | -7% | -13%
Cc1ccc(C(=O)CC(=O)c2ccccc2C)c(O)c1 | 1% | 39 | ? | 20* | -10% | ?
Cc1cc(C)nc(SCC(=O)N2CCC(C(N)=O)CC2)n1 | 2% | -2 | nt | -4 | 8% | 20%
CCC(C)(c1nnnn1-c1c(C)cccc1C)N(N=O)c1cccc(C(F)(F)F)c1 (stereo not given) | -28% | -7 | ? | -4 | 5% | 12µM*
CCCSc1nnc(-c2ccccc2N)c(=O)[nH]1 | -10% | 93* | nt | 31 | -12% | 50%
CCN1CCN(S(=O)(=O)c2ccc(Cl)c(C(=O)NC3CCCCC3)c2)CC1 | 4% | nt | 7% | nt | nt | -13%
c1ccc(-c2ccn3nnnc3n2)cc1 | 8% | 74* | 54% | 36* | 13% | 51%
COC(=O)c1scc(C)c1NC(=O)c1ccccc1F | -2% | 14 | 13% | 16 | -2% | 7%
Cc1ccc(S(=O)(=O)N(C)C)cc1NC(=O)CN1C(=O)NC(Cc2ccccc2)C1=O (stereo not given) | 1% | nt | ? | nt | nt | 1%
CC(Sc1ccccc1)C(=O)NCCc1ccccc1 (stereo not given) | -1% | 32* | 9.3µM* | 24* | -6% | 15%
